Only some compounds are listed: those with a hit (about 0.8% of all), similar ones and a draw of the others.
Tb PFK block: inhibitors of T. brucei phosphofructokinase. T. brucei PFK, ADP-Glo luminescence. Potency, µM (highest dose often 57.5 µM), for inactives: at the highest dose activity, negative = inhibition, actives largely listed as inhibitors. hit rate 0.17% among 330,000. AID 485367;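 also: potency is read from the fitted curve at half-maximal effect; 0% = uninhibited 1x PFK enzyme wells and -100% = no-enzyme wells; nearly all actives have a fitted effect of over 60% in size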
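Luminescent ADP detection (ADP-Glo, two-step: ATP depletion then ADP-to-ATP conversion for luciferase) reported PFK activity after 45 min room-temperature reaction of 1.25 nM enzyme with 0.5 mM F6P and 0.1 mM ATP at pH 8.0.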
PGK inhibitor: inhibitors of T. brucei phosphoglycerate kinase. P07378. PGK/GAPDH coupled, Kinase-Glo luminescence, 60 min. Potency, µM (series often up to 57.5 µM), for inactives: top-dose activity change, negative = inhibition, usual class: inhibitors. hit rate 0.043% among 380,000. AID 602233; also: potency is read from the fitted curve at half-maximal effect; nearly all actives have a fitted effect of over 60% in size
Target sequence (P07378 whole entry, looked up): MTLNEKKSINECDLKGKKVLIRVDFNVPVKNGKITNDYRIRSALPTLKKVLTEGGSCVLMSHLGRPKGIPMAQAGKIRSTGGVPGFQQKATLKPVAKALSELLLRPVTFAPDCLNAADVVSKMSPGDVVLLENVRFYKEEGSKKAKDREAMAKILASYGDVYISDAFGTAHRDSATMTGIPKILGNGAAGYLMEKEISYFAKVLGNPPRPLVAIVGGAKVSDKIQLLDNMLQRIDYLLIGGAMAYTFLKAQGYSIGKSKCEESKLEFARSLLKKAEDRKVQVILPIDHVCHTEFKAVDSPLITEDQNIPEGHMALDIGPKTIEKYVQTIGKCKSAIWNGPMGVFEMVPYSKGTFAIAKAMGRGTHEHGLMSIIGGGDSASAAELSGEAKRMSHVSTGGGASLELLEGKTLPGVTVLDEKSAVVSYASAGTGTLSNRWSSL
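Luminescent ATP detection (Kinase-Glo Plus) follows a 60-minute room-temperature incubation, with wells lacking PGK as controls. Buffer: 100 mM TEA (pH 7.6), 5 mM MgCl2, 0.01% Tween-20. Coupling enzyme GAPDH (100 nM final) supplies unstable 1,3-BPG in-well.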
TDP1 block: blocks human tyrosyl-DNA phosphodiesterase 1; Potency, µM (titrated, usually from 130 µM), inactives show top-dose activity change, negative = inhibition, actives largely listed as inhibitors; AID 485290; recombinant TDP1, AlphaScreen DNA substrate cleavage; hit rate 0.28% among 350,000; Q9NUW8; also: potency is read from the fitted curve at half-maximal effect; nearly all actives have a fitted effect of over 40% in size
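Recombinant human Tdp1 (E. coli-expressed, 1 nM final) preincubated with compounds 15 min at room temperature, then 5'-biotin/3'-phosphotyrosine-FITC DNA substrate (15 nM final) added for 5 min. AlphaScreen beads (10 ug/ml final) added 10 min; cleavage lowers signal.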
APE1 inh-1: inhibitors of human APE1 endonuclease; P27695; recombinant APE1, TAMRA/BHQ-2 abasic DNA cleavage fluorescence; Potency, µM (top dose mostly 65.8 µM), for the others: at the top dose activity change, negative = inhibition, actives largely listed as inhibitors; hit rate 0.35% among 350,000; AID 2517;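 also: potency is read from the fitted curve at half-maximal effect; plate controls were vehicle for no effect and reference inhibitor for full effect; nearly all actives have a fitted effect of over 55% in size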
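APE1 at 0.75 nM final was preincubated with compound 15 min at room temperature, then 50 nM double-stranded THF abasic-site substrate (5'-TAMRA/3'-BHQ-2) was added. Fluorescence (ex 525/em 598 nm) was read kinetically; third-minus-first read gave activity.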
PI4K2A block: inhibitors of human PI4K2A; activity change, negative = inhibition, % at 76.9 µM; hit rate 0.13% among 420,000; purified PI4K2A, ADP-Glo luminescence, 1 h; hits give low values; in the data active = activity change below about -50%; inconclusive = mostly about -30% to -49%;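 also: -100% = wells without enzyme as full effect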
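Compounds are screened against recombinant PI4K2A using PI as substrate and ATP, the latter dispensed at 300 microM. Reactions run one hour at ambient temperature before ADP-Glo detection; full inhibition defined by wells lacking enzyme.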
FEN1 inh: blocks human flap endonuclease 1; P39748; Recombinant FEN1 flap cleavage, fluorescence, 15 min; Potency, µM (doses to about 114 µM), for inactives: at the top dose activity change, negative = inhibition, actives largely listed as inhibitors; hit rate 0.35% among 390,000; also: potency is read from the fitted curve at half-maximal effect; nearly all actives have a fitted effect of over 65% in size
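In this screen, 50 nM flap DNA substrate was added to 10 nM FEN1 pretreated with compound for 15 min at room temperature; cleavage was followed with reads at 0 and 15 min, and Hill fitting gave concentration–response parameters.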
DNA dye displace: displaces fluorescent dye from DNA, flagging APE1 artifacts; shares compounds with APE1 inh-1; DNA fluorescent dye displacement counterscreen, fluorescence; Potency, µM (highest dose often 28.5 µM), without a hit: top-dose activity change, negative = inhibition, usual class: inhibitors; hit rate 7% among 480;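 also: loss of thiazole orange fluorescence as the dye is displaced from duplex DNA; potency is read from the fitted curve at half-maximal effect; 0% = ThO with dsDNA and no compound and -100% = ThO without dsDNA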
Endo IV inh: Endo IV (E. coli) inhibition counter-screen; hit rate 4% among 560; E. coli Endo IV, fluorogenic AP-site DNA cleavage; shares compounds with APE1 inh-1; Potency, µM (highest dose often 27.1 µM), for inactives: at the highest dose activity change, negative = inhibition, usual class: inhibitors; AID 2565;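 also: potency is read from the fitted curve at half-maximal effect; plate controls were uninhibited enzyme wells for no effect and no enzyme buffer wells for full effect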
APE1 inh-2: APE1 (human) endonuclease inhibition, confirmation; shares compounds with APE1 inh-1; purified APE1, fluorogenic abasic-site DNA cleavage; Potency, µM (highest dose often 57.1 µM), for the others: top-dose activity change, negative = inhibition, actives largely listed as inhibitors; hit rate 44% among 750; AID 2572; also: potency is read from the fitted curve at half-maximal effect; nearly all actives have a fitted effect of over 30% in size
APE1 FP inh: compounds that displace a DNA probe from human APE1; shares compounds with APE1 inh-1; APE1 binding to TAMRA-labelled double-stranded DNA, fluorescence polarization displacement; Potency, µM (titrated, usually from 28.5 µM), for the others: at the top dose activity, negative = inhibition, hits mostly inhibitors; hit rate 7% among 480; also: potency is read from the fitted curve at half-maximal effect
The depositor's hits bear a star; i = inactive; ? = inconclusive; . = no result shown; ! = not confirmed by another sample; [ ] = remark or other dose. Unless noted, calls follow the shape of the dose curve; as a rule, active = well fitted curve in the direction sought with a large enough effect; inconclusive = small, poorly fitted or top-dose-only effect, or another doubt; inactive = no such curve, though single readings can be large; an effect the other way counts as inactive or inconclusive. Unless noted, % is scaled to controls: 0 for no effect and ±100 for the full control effect.

SMILES	Tb PFK block	PGK inhibitor	TDP1 block	APE1 inh-1	PI4K2A block	FEN1 inh	others
Cc1nc2c(=O)n(C)c(=O)nc-2n(C)n1	-3%	?	6%	-1%	-55*	15%
Cn1cccc1/C=C1\C(=O)NC(=O)N(Cc2ccco2)C1=O	-15%	?	18µM*	14µM*	-17	?	DNA dye displace=-4%;Endo IV inh=23%;APE1 inh-2=4.5µM*;APE1 FP inh=-8%
CCOC(=O)c1cc(-c2ccccc2)n(CCCC(=O)Nc2ccc(C)c(C)c2)c1C	.	-9%	8%	.	-1	?
O=NN(CCO)CCO	.	.	17%	13%	.	.
CCOc1cncc(/C=C/CCNC)c1	.	.	3%	3%	.	.
N=C(N)c1ccc(-c2ccc(-c3ccc(C(=N)N)cc3)o2)cc1	.	.	.	.	.	40µM*
CCC(=O)Nc1cc(C(=O)O)ccc1S(=O)(=O)c1ccc(C)cc1	7%	?	20µM*	?	-2	?
COc1ccc2[nH]c3c(c2c1)CCN=C3C	-1%	3%	15%[56.1 µM]	0%	-2	50µM*
NC(=O)c1ccc(N=Cc2c(O)n(Cc3ccco3)c(=O)[nH]c2=O)cc1	-20%	?	28µM*	32µM*	?	40µM*	DNA dye displace=?;Endo IV inh=-10%;APE1 inh-2=40µM*;APE1 FP inh=-8%
ClCc1ccccn1	.	.	14%	4%	.	.
C=CCBr	.	.	13%	3%	.	.
CCc1ccc(C(=O)NN(C(=O)c2cc(C)cc(C)c2)C(C)(C)C)cc1	.	.	7%	-3%	.	.
CC(c1ccccc1)n1cncc1C(=O)O (configuration not stated)	3%	-2%	22µM*	?	8	-2%	APE1 inh-2=-38%
Cc1ccnc(NS(=O)(=O)c2ccc(N=Cc3c(O)n(C)c(=O)n(C)c3=O)cc2)n1	?	-4%	1%	12%	-8	3%
O=C(O)c1ccc2[nH]cc(CCCCN3CC=C(c4ccccc4)CC3)c2c1	.	.	.	?	-1	.	DNA dye displace=-1%[57.1 µM];Endo IV inh=19%[57.1 µM];APE1 inh-2=?;APE1 FP inh=15%[57.1 µM]
O=c1cc(-c2ccc(O)c(O)c2)oc2c(C3O[C@H](CO)[C@@H](O)[C@H](O)[C@H]3O)c(O)cc(O)c12 (some centres not stated)	-3%	5%	9%	0.89µM*	-2	-18%	DNA dye displace=?;Endo IV inh=73%;APE1 inh-2=?;APE1 FP inh=-4%
BrCC(Br)C1CCC(Br)C(Br)C1 (configuration not stated)	0%	i	32µM*!	20%	1	7%
CO/N=C(/C(=O)NC1C(=O)N2C(C(=O)O)=C(CSc3nc(=O)c(O)nn3C)CSC12)c1csc(N)n1 (configuration not stated)	.	.	7.1µM*	?	.	.
Nc1nc(/C(=C/CC(=O)O)C(=O)NC2C(=O)N3C(C(=O)O)=CCSC23)cs1 (configuration not stated)	.	.	25µM*	.	.	.	DNA dye displace=2%[57.1 µM];Endo IV inh=65%[57.1 µM];APE1 inh-2=?;APE1 FP inh=-1%[57.1 µM]
O=c1ccc(=O)[nH][nH]1	.	.	2%	3%	.	.
CCCN1CCCC2Cc3[nH]ncc3CC21 (configuration not stated)	.	.	0.28µM*!	-3%	.	.
COc1cc(NS(=O)(=O)c2ccc(NC(=S)NC(=O)CC(C)C)cc2)nc(OC)n1	2%	-3%	-2%	?	-2	-5%
ClC1=C(Cl)[C@]2(Cl)[C@@H]3[C@@H]4C[C@@H]([C@H]5O[C@@H]45)[C@@H]3[C@@]1(Cl)C2(Cl)Cl	.	.	.	.	i	.
CN1C(=O)/C(=C/C=C/c2ccco2)C(=O)NC1=S	?	28µM*	.	25µM*	-16	20µM*	DNA dye displace=-2%;Endo IV inh=34%;APE1 inh-2=14µM*;APE1 FP inh=17%
CCn1nc(-c2ccccc2)nc2c(=O)n(C)c(=O)nc1-2	-7%	?	5%	?	-57*	-12%
C[C@@H](Cc1cccc(C(F)(F)F)c1)NCCCc1ccccc1	.	.	12%[56.1 µM]	3%	.	.
C[n+]1c2cc(N)ccc2cc2ccc(N)cc21	.	4%	3%[56.1 µM]	.	0	8.9µM*	Endo IV inh=-112%[57.1 µM];APE1 inh-2=6.3µM*;APE1 FP inh=i
CCC#N	.	.	12%	1%	.	.
